# Experimental data reported in paper PMC12864922, “TDP-43 directly inhibits mRNA accumulation in neurites through modulation of mRNA stability”.
# The full ranking holds about 9,900 sequences; the median of “r (bound/input frequency ratio)” is about 0.7, and the highest 2% start at about 6.5. The full list was thinned out, with the highest values kept by preference.
# B1: ENSMUSG00000031028.156|Tub (ssRNA)
# RNA: GGGAGUUCUACAGUCCGACGAUCGCUUCGAUAUCCGCAUGCUAAGCUCCCAUUAUUGCCAGCAUGCCAUGAUCAGUGAGGGCUGUGUGCCAUGCUUAGGGGGAUGGCGCAGGGUGAGGGGAGCAGAGGAUAUUUUAGGGCCACAAGAGCUCAGAGGUAGCGGACCUCUGUGUGGUUCACCAACAGCAAUGCUGAUCCCUGAGUAUAGGGCACAUGUCUCUUGGUUACCUCACUGGUUAAUGGCAGAGUUGAGAACCUCAAAUUCUUUUGUUCCUACUGUUGCCCAGAAACUAGACUCUCUGACCUCUUGCGGUCGCACUAGUGUGGAAUUCUCGGGUGUCAAGG
# B2: ENSMUSG00000031028.651|Tub (ssRNA)
# RNA: GGGAGUUCUACAGUCCGACGAUCGCUUCGAUAUCCGCAUGCUAGCUGAAAUGUAGAGUGUUCUAUAGAGCAUCUCAGUAGCAUAGAAGGAGAAGCCCAGCUCCAACCUCCUGGACCCCAUACUGGUGACCAGCUUGGUGAGGACAGGCAAAAUUUCUCUAGCUGAGAGCACACUUAGCCAGUUUUCACGCCUAGAACAUAUAUGUCGAUUUGCACAUGAUUGUCUUUUCCUAUUUUGGAGUGGUCAGACAUUUUAUUUUUGUUCAAAAUUAUCUGGAGUUUUAGACAAACUUGCAAAACUGUGCUCUUGCGGUCGCACUAGUGUGGAAUUCUCGGGUGUCAAGG
# B3: ENSMUSG00000090935.711|Synj2bp (ssRNA)
# RNA: GGGAGUUCUACAGUCCGACGAUCGCUUCGAUAUCCGCAUGCUAAAGAACUGGGCUAAGUCCAGAGCUCUGCUCUCUGAGCAUCUGCCCCAGAUACAGAGGCAGAGUAUGAAGUGGAACAUUGUUUUAUUCCUAGGUGCUCAGGACAGACUGAUCAACCUCCAGUAACAUAUGUGGUUAGUAAGUGCUUCAGCUUGUGUAGCCAUUAAUAACCAAGUCAUAGGAUUGUGAAUCUAAAAUACUCCUGGGUAAAAUUUGUAUUAGAAUGGAAAAAAAAAUGAGGGUCAGAAAGGUGAGCUAACUUCCUCUUGCGGUCGCACUAGUGUGGAAUUCUCGGGUGUCAAGG
# B4: ENSMUSG00000029636.217|Wasf3|154:158;247:254 (ssRNA)
# RNA: GGGAGUUCUACAGUCCGACGAUCGCUUCGAUAUCCGCAUGCUAAUAAGUCUGUGAUAUCCGCAGGCUUGGGUUACAGGGAGGACCUUGCAGAGGGACCAGGACACUGCCUUCCCUUAGGUGCAUUAUUUACGUGGCCUGCAGCUCUUAAUAUCUCUCACUGUUUAUGAAAAGAAAGAUUCAGAUCCGGGGUGACAUACACACAGUUGACAGGGAAUGCCUGUGGGAUAAUUAAAAAUGGUUUUUGCUCAUGAGUUUGGGAUGUCACCCAGCCGCCCACAUCGCCUGCUAACACACACGACGCCCUCUUGCGGUCGCACUAGUGUGGAAUUCUCGGGUGUCAAGG
# B5: ENSMUSG00000031028.206|Tub (ssRNA)
# RNA: GGGAGUUCUACAGUCCGACGAUCGCUUCGAUAUCCGCAUGCUACCAGAGAUGAAACCCCUCCGAGUUAAUGUAUAAGGUUGGAAACCUUUCAGUAGGGAAUCAGGCAGUUCCCUGUUGAAAGUUGUCUGAGUUUUUGCACACCAUUCUGAUCUGAUGUGGCCUGUGCCUGGCUCCUCUAUGAGGACUUCGAGCUGUGCACAGACCUUAGCAGGACCACUGCACACUUUGUGUCUGUGUGACAGGCAGCCCAAGGGUUCUGGGGCUGGGCUUGGACACGCCCUCCAUUGGGAUGGCACCACUCACUCUUGCGGUCGCACUAGUGUGGAAUUCUCGGGUGUCAAGG
# B6: ENSMUSG00000058297.231|Spock2 (ssRNA)
# RNA: GGGAGUUCUACAGUCCGACGAUCGCUUCGAUAUCCGCAUGCUAAACCAUGCCCCAGACUCUAUUUAAAGCCCUAUAGCAUAUAUGAAUAGAGAACGGUGUAUCUAUCAGAGGGGACCACACUGAGCAGCUAGGCCCUGAUGCCAUGCCUCAGCACGCCCUCAGACCUCCAGGCCGGGUGGAAGGGGCUUUUACCCAGAUGUCCUGUGGGGUUUUGUGUGUCUAUUGCUCCCCACUUCCCCCUCUCAAAGGAAAUUUCCUUGAUAUAUUUGAUGAAGAAUUCCUUACCUGGGCCUCUGAUACCCCUCUUGCGGUCGCACUAGUGUGGAAUUCUCGGGUGUCAAGG
# B7: ENSMUSG00000061578.43|Ksr2|85:91;96:100 (ssRNA)
# RNA: GGGAGUUCUACAGUCCGACGAUCGCUUCGAUAUCCGCAUGCUAAGCCACAGACUGAGCACACCACCUCGGACUGUGGAGACCAAGACACAUGCCCAGUGGGCAGACUCAGACUCACACGCUGGACCACACACACCGCAACACACUACACAUGGACAGGGCCAACUGCUAUCCUUCUGCCUGGACGAGCCAGCUGUGGAGUGUCCCAGCUGUGCUAUCCUGGAACACAGAACCAGGAUGGAACCAGAAACAAUACACCUGCUCCGUUGUCAAGGCUUCUAGGCCAAGGUCAGGGUAGGGAGGUGCUCUUGCGGUCGCACUAGUGUGGAAUUCUCGGGUGUCAAGG
# B8: ENSMUSG00000029636.220|Wasf3 (ssRNA)
# RNA: GGGAGUUCUACAGUCCGACGAUCGCUUCGAUAUCCGCAUGCUACAGGCUUGGGUUACAGGGAGGACCUUGCAGAGGGACCAGGACACUGCCUUCCCUUAGGUGCAUUAUUUACGUGGCCUGCAGCUCUUAAUAUCUCUCACUGUUUAUGAAAAGAAAGAUUCAGAUCCGGGGUGACAUUGUGUCAGUUGACAGGGAAUGCCUGUGGGAUAAUUAAAAAUGGUUUUUGCUCAUGAGUUUGGGAUGUCACCCAGCCGCCCACAUCGCCUGCUAUGUGUGUGGACGCCUGUCCGCUUGGCCAGCUACUCUUGCGGUCGCACUAGUGUGGAAUUCUCGGGUGUCAAGG
# B9: ENSMUSG00000029636.163|Wasf3 (ssRNA)
# RNA: GGGAGUUCUACAGUCCGACGAUCGCUUCGAUAUCCGCAUGCUACAUGGAAGCUUGGCUUUAGCUGAGAGAUGCCACCAGCUGUUCACAACCCAUGGUGCUGUGGCUAGAUUCCUGCUCAGUCUCUCAAACAGGGCCACACCCCUCCUGAAGCACAGCUCUCUUCUCUCCUGUUGUCGGCACAUUUUCAAUUUUAAAAAGUACCUCACAAGAUAAACUUGAUUCAGCCAGUUGCCCGGGCAGAGACCUGACUUCCCCUCUCCUGCCCUGAUCCUUUUUACCAAAUGGCGAUUCCAUAGUCCUGGCUCUUGCGGUCGCACUAGUGUGGAAUUCUCGGGUGUCAAGG
# Biological target: TDP-43 (Homo sapiens, UniProt Q13148 1-414)
# Sequence (Q13148 whole entry): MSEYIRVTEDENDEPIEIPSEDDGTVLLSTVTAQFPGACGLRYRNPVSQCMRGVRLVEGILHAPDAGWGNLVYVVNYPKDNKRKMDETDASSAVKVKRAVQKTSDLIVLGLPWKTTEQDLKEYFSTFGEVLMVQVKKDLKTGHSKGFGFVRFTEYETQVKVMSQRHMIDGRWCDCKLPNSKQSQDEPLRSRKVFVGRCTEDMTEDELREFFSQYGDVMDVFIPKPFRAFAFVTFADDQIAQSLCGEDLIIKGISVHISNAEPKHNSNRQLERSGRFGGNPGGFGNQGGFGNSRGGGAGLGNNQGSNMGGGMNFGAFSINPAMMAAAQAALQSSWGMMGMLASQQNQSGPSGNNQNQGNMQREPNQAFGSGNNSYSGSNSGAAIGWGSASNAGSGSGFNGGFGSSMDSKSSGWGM
# Assay: RNA Bind-n-Seq with designed 260-mer pool; 25 mM Tris-HCl, 150 mM KCl, 3 mM MgCl2, BSA (printed 500 mg/mL), 20 units/mL SUPERase IN; pH not stated; 500 nM RNA pool, 1 h, 4 C; TDP-43 5, 50, 500 nM; high values mean tight binding
# Conditions: protein: recombinant; tags: SBP (GST cleaved off with PreScission; pGEX-GST-SBP)
# Method in brief: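 Recombinant SBP-tagged TDP-43 at 5, 50 or 500 nM was captured on streptavidin beads, then incubated 1 h at 4 °C with 500 nM of an in vitro-transcribed 260-nt 3′ UTR oligo pool in 25 mM Tris-HCl, 150 mM KCl, 3 mM MgCl2, BSA and SUPERase IN. Bound RNA was washed, eluted with biotin, reverse transcribed, PCR-amplified and sequenced. Binding is R, each oligo's mapped-read-normalized abundance in the bound sample divided by its abundance in input. Duplicates used two independent protein batches.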
row,Binder,binding signal
1,B1,0.518 R (bound/input frequency ratio)
2,B2,0.18 R (bound/input frequency ratio)
3,B3,1.47 R (bound/input frequency ratio)
4,B4,1.49 R (bound/input frequency ratio)
5,B5,1.26 R (bound/input frequency ratio)
6,B6,0.453 R (bound/input frequency ratio)
7,B7,0.525 R (bound/input frequency ratio)
8,B8,3.17 R (bound/input frequency ratio)
9,B9,0.217 R (bound/input frequency ratio)
